Assay results taken from PubChem BioAssay.
For some of these results: Potency and affinity values are given separately. Activity calls are given as the source filed them. Unless noted, the rule behind the calls is not given here.

Tests used:
[1] = antimalarial activity against Dd2 strain (AID 2302;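 active = growth inhibition above 50% at the single 2 µM test dose, taken to imply half-maximal potency below 2 µM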;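 note: 0% = DMSO untreated growth and 100% = chloroquine plus artemisinin killed control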); conditions: P. falciparum Dd2 in RBCs, LDH growth readout, 72 h; at 2 µM; active compounds read high
[2] = HepG2 cytotoxicity, primary screen, cytotoxicity control for P. falciparum antimalarial project, cell-based, ATP luminescence (AID 2303;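 active = inhibition above 50%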;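 note: 0% = DMSO wells and 100% = digitonin-killed cells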); conditions: HepG2 viability, 24-48 h, at 10 µM, active compounds read high
[3] = molecular target: L-lactate dehydrogenase (Plasmodium falciparum (isolate CDC / Honduras)) (UniProt Q27743); experiment: PfLDH activity inhibition – cell lysate, 3D7 strain, counter-screen for P. falciparum growth inhibition project (AID 2304);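 note: 0% = vehicle and 100% = reference inhibitor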; conditions: P. falciparum 3D7 crude extract, LDH APAD/NBT absorbance; at 2 µM; active compounds read high
Sequence of L-lactate dehydrogenase (Plasmodium falciparum (isolate CDC / Honduras)) (Q27743 whole entry, looked up): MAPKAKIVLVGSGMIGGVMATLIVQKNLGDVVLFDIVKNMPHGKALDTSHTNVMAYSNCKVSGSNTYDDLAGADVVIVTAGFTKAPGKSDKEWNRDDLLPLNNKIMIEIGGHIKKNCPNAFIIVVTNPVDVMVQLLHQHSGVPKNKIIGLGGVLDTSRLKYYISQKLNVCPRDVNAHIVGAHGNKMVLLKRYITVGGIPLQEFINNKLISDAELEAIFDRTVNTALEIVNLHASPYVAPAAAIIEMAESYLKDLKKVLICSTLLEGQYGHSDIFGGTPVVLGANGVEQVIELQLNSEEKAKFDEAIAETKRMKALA

[4] = inhibition of 3D7 malaria parasite growth – strain 3D7 (AID 2306);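 note: 0% = DMSO wells and 100% = chloroquine plus artemisinin control wells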; conditions: P. falciparum 3D7 erythrocytic growth, LDH absorbance, 72 h; at 2 µM; active compounds read high
[5] = molecular target: Calcium-dependent protein kinase 1 (Plasmodium falciparum (isolate 3D7)) (UniProt P62344); experiment: PfCDPK1 kinase inhibitors, biochemical, TCAMS library (AID 1159585; cut-off not given, nearly all actives have IC50 up to about 0.98 µM;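 note: inhibitors leave more ATP so luminescence rises with inhibition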); conditions: recombinant PfCDPK1, Kinase-Glo ATP depletion luminescence
Sequence of Calcium-dependent protein kinase 1 (Plasmodium falciparum (isolate 3D7)) (P62344 whole entry, looked up): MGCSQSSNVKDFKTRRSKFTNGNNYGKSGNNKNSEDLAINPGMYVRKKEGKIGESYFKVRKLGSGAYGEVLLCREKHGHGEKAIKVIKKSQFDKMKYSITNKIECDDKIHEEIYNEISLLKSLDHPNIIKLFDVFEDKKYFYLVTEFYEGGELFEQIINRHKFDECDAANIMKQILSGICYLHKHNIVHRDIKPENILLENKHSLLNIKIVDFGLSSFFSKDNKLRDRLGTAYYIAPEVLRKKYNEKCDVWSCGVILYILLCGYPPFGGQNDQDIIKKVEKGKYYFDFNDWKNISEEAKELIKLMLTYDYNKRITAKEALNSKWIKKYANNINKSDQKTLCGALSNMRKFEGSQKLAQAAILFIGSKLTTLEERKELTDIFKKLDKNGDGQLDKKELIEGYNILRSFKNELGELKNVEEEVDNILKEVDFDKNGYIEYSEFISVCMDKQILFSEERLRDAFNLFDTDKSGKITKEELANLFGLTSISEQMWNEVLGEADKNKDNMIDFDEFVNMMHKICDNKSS

[6] = molecular target: Plasmodium falciparum protein kinase 6 (PK6, PF3D7_1337100) (UniProt Q8IDW1); experiment: PfPK6 kinase inhibitors, biochemical, TCAMS library (AID 1159586); conditions: recombinant PfPK6, Kinase-Glo ATP depletion luminescence
Sequence of Plasmodium falciparum protein kinase 6 (PK6, PF3D7_1337100) (Q8IDW1 1-305): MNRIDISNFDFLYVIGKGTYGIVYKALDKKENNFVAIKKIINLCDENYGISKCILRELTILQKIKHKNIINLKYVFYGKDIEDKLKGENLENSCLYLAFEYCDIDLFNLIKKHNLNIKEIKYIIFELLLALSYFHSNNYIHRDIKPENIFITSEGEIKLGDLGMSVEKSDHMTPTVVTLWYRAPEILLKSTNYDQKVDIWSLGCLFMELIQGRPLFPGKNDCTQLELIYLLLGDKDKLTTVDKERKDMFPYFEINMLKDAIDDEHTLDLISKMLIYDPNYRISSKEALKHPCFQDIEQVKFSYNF

[7] = molecular target: Protein kinase 7 (PK7), Plasmodium falciparum 3D7 (PF3D7_0213400) (UniProt Q7YTF7); experiment: inhibition of Plasmodium PK7 catalytic activity – biochemical, TCAMS antimalarial set, Kinase-Glo luminescence (AID 1159587); conditions: recombinant PfPK7, Kinase-Glo ATP depletion luminescence
Sequence of Protein kinase 7 (PK7), Plasmodium falciparum 3D7 (PF3D7_0213400) (Q7YTF7 1-343): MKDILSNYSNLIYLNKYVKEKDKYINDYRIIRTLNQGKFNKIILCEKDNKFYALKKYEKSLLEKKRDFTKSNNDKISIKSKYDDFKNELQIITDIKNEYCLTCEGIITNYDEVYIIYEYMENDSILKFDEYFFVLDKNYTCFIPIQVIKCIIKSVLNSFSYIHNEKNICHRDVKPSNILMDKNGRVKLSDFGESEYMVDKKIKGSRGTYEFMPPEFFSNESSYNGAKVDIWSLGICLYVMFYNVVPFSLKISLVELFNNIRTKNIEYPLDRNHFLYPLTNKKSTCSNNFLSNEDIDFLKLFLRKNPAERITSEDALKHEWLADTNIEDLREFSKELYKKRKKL

[8] = molecular target: Calcium-dependent protein kinase 4 (Plasmodium falciparum (isolate 3D7)) (UniProt Q8IBS5); experiment: PfCDPK4 kinase inhibitors, biochemical, TCAMS library (AID 1159588; cut-off not given, nearly all actives have IC50 up to about 0.91 µM); conditions: recombinant PfCDPK4, Kinase-Glo ATP depletion luminescence
Sequence of Calcium-dependent protein kinase 4 (Plasmodium falciparum (isolate 3D7)) (Q8IBS5 whole entry, looked up): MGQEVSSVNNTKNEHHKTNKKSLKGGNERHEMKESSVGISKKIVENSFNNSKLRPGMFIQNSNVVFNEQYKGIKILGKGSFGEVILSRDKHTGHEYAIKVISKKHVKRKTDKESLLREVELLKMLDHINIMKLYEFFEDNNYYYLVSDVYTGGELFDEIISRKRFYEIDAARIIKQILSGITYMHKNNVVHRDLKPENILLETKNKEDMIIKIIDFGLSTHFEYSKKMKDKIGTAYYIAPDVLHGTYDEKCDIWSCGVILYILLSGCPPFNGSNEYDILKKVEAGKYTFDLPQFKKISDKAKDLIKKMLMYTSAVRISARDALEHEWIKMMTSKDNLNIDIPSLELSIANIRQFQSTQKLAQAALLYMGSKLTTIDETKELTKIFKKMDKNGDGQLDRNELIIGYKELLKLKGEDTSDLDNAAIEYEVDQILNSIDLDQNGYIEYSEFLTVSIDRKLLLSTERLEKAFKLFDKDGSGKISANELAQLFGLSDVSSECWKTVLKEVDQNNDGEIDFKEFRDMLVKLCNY

CC(C)(C)Oc1ccc(NC(=O)c2ccccc2O)cc1
inactive: inhibition [2] 4% | inhibition [3] -6% | outcome [5] | outcome [6] | outcome [7] | outcome [8]
active: growth inhibition [1] 67% | growth inhibition [4] 86%

O=C(NC1CCC(CCN2CCc3ccc(-c4cnccn4)cc3CC2)CC1)c1cccc(-n2cccn2)c1 (stereo not drawn)
inactive: growth inhibition [1] 1% | inhibition [2] 23% | inhibition [3] -3% | outcome [5] | outcome [6] | outcome [7] | outcome [8]
active: growth inhibition [4] 93%

Cn1nc(-c2cccc(CNC3CCc4ccccc43)c2)c2cnc(NC3CCCC3)nc21 (stereo not drawn)
active: growth inhibition [4] 100%
inactive: growth inhibition [1] 23% | inhibition [2] 14% | inhibition [3] -1% | outcome [5] | outcome [6] | outcome [7] | outcome [8]

CCc1ccc(C2CCN(CCCCNC(=O)c3ccc(NC(=O)c4ccc(Cl)cc4)cc3)CC2)c(OC)c1
active: growth inhibition [1] 80% | growth inhibition [4] 101%
inactive: inhibition [2] 26% | inhibition [3] -6% | outcome [5] | outcome [6] | outcome [7] | outcome [8]

O=C(CCCCCNC(=O)c1ccc(O)c(-c2cccc(C(F)(F)F)c2)c1)NCCN1CCCCC1
active: growth inhibition [4] 99%
inactive: growth inhibition [1] 0% | inhibition [2] -5% | inhibition [3] 4% | outcome [5] | outcome [6] | outcome [7] | outcome [8]

COC(=O)c1ccc2c(-c3nc4ccc(OC)cc4[nH]3)c[nH]c2c1
active: growth inhibition [4] 95%
inactive: growth inhibition [1] 31% | inhibition [2] 0% | inhibition [3] 5% | outcome [5] | outcome [6] | outcome [7] | outcome [8]

O=C(Nc1ccc(OC2CCN(Cc3ccccc3)C2)c(Cl)c1)c1ccco1 (stereo not drawn)
active: growth inhibition [1] 94% | growth inhibition [4] 95%
inactive: inhibition [2] 13% | inhibition [3] 6% | outcome [5] | outcome [6] | outcome [7] | outcome [8]

CCOc1ccc2c(NN=Cc3c4ccccc4cc4ccccc34)cc(C)nc2c1
active: growth inhibition [1] 94% | growth inhibition [4] 90%
inactive: inhibition [2] -4% | inhibition [3] 0% | outcome [5] | outcome [6] | outcome [7] | outcome [8]

Cn1cccc1CCNCc1ccc(-c2cccc(-c3nc4ccccc4[nH]3)c2)cc1
inactive: inhibition [2] 1% | inhibition [3] 3% | outcome [5] | outcome [6] | outcome [7] | outcome [8]
active: growth inhibition [1] 66% | growth inhibition [4] 88%

COc1cccc(C=NNc2cc(C)nc3ccccc23)c1
inactive: growth inhibition [1] 46% | inhibition [2] 16% | inhibition [3] -8% | outcome [5] | outcome [6] | outcome [7] | outcome [8]
active: growth inhibition [4] 101%

Nc1nc(N)c2cc3ccc(OCc4ccccc4)cc3nc2n1
inactive: inhibition [3] 0% | outcome [5] | outcome [6] | outcome [7] | outcome [8]
active: growth inhibition [1] 75% | inhibition [2] 78% | growth inhibition [4] 100%

CCCC1N=C(N)N=C(N)N1c1ccc(C)cc1 (stereo not drawn)
active: growth inhibition [4] 94%
inactive: growth inhibition [1] 2% | inhibition [2] 1% | inhibition [3] -3% | outcome [5] | outcome [6] | outcome [7] | outcome [8]

CCc1[nH]nc(C(=O)Nc2cccc(N3CCCC3)c2)c1C
active: growth inhibition [1] 52% | growth inhibition [4] 81%
inactive: inhibition [2] 15% | inhibition [3] 1% | outcome [5] | outcome [6] | outcome [7] | outcome [8]

CCC(CC)C(CC(=O)NC(C)(C)CCc1ccccc1OC)Nc1ccc(C#N)c2ccccc12 (stereo not drawn)
active: growth inhibition [1] 91% | growth inhibition [4] 93%
inactive: inhibition [2] 9% | inhibition [3] -1% | outcome [5] | outcome [6] | outcome [7] | outcome [8]

CC(C)Cc1ccc(N2CCN(CCCCNC(=O)c3ccc(NC(=O)c4ccc(Cl)c(Cl)c4)cc3)CC2)cc1
active: growth inhibition [4] 94%
inactive: growth inhibition [1] 25% | inhibition [2] 21% | inhibition [3] 0% | outcome [5] | outcome [6] | outcome [7] | outcome [8]

O=C(NC1CCCCC1)N(Cc1cccc(-c2cccc(CNC3CCCC3)c2)c1)C1CCN(Cc2ccccc2)CC1
inactive: inhibition [3] -7% | outcome [5] | outcome [6] | outcome [7] | outcome [8]
active: growth inhibition [1] 90% | inhibition [2] 64% | growth inhibition [4] 96%

CN1CCCC1CCCOC(=O)c1ccc(N)cc1 (stereo not drawn)
active: growth inhibition [4] 101%
inactive: growth inhibition [1] 2% | inhibition [2] 8% | inhibition [3] -2% | outcome [5] | outcome [6] | outcome [7] | outcome [8]

CN1CCN(c2ccnc3ccc(NC(=O)Nc4cccc5c(C#N)cccc45)cc23)CC1
active: growth inhibition [4] 91%
inactive: growth inhibition [1] 40% | inhibition [2] -6% | inhibition [3] 8% | outcome [5] | outcome [6] | outcome [7] | outcome [8]

CC(=O)Nc1cccc(-c2cn(-c3ccc(OCc4cccc(F)c4)c(Cl)c3)c3ncncc23)c1
active: growth inhibition [1] 66% | growth inhibition [4] 100%
inactive: inhibition [2] 7% | inhibition [3] -4% | outcome [5] | outcome [6] | outcome [7] | outcome [8]

c1cc(CNCCc2ccncc2)cc(-c2csc(-c3nc4ccccc4[nH]3)c2)c1
inactive: inhibition [2] 16% | inhibition [3] -8% | outcome [5] | outcome [6] | outcome [7] | outcome [8]
active: growth inhibition [1] 99% | growth inhibition [4] 100%

Cc1ccc(Cn2nc(Cl)c(N3CCNCC3)cc2=O)cc1NC(=O)Nc1ccc(-c2ccccc2)cc1
active: growth inhibition [1] 97% | inhibition [2] 100% | growth inhibition [4] 98%
inactive: inhibition [3] -5% | outcome [5] | outcome [6] | outcome [7] | outcome [8]

CCCCc1ccccc1NS(=O)(=O)c1ccc(OC)c(N2CCNCC2)c1
active: growth inhibition [4] 91%
inactive: growth inhibition [1] 2% | inhibition [2] 6% | inhibition [3] 0% | outcome [5] | outcome [6] | outcome [7] | outcome [8]

CCN(CC)CCc1ccc2c(=O)cc(CCc3cccc(F)c3F)n(CC(=O)N(C)Cc3ccc(-c4ccc(C(F)(F)F)cc4)cc3)c2c1
active: inhibition [2] 98% | growth inhibition [4] 97%
inactive: growth inhibition [1] 45% | inhibition [3] 1% | outcome [5] | outcome [6] | outcome [7] | outcome [8]

Oc1ccc(Cl)cc1CN1CCC2(CCCN(CC3CCC3)C2)C1 (stereo not drawn)
active: growth inhibition [1] 94% | growth inhibition [4] 100%
inactive: inhibition [2] 5% | inhibition [3] -2% | outcome [5] | outcome [6] | outcome [7] | outcome [8]

CC(=O)Nc1ccc(C(=O)NC2CCN(c3ccnc4cc(Cl)ccc34)CC2)cc1
inactive: inhibition [2] 5% | inhibition [3] -4% | outcome [5] | outcome [6] | outcome [7] | outcome [8]
active: growth inhibition [1] 99% | growth inhibition [4] 101%

CCCCC(=O)NC(c1cccs1)c1cc(Cl)c2cccnc2c1O (stereo not drawn)
inactive: inhibition [3] 1% | outcome [5] | outcome [6] | outcome [7] | outcome [8]
active: growth inhibition [1] 90% | inhibition [2] 50% | growth inhibition [4] 93%

O=C(N[C@@H](Cc1cc(F)cc(F)c1)[C@H](O)CNCc1cccc(C(F)(F)F)c1)c1cc(C2CCCC2)cc(N2CCCC2=O)c1
inactive: growth inhibition [1] 45% | inhibition [2] 37% | inhibition [3] -3% | outcome [5] | outcome [6] | outcome [7] | outcome [8]
active: growth inhibition [4] 95%

CN(C)Cc1ccc2nc(-c3cccc(Cc4cc(Cl)ccc4OCc4ccc(Cl)cc4F)n3)[nH]c2c1
active: growth inhibition [4] 93%
inactive: growth inhibition [1] 26% | inhibition [2] 43% | inhibition [3] 1% | outcome [5] | outcome [6] | outcome [7] | outcome [8]

Cc1cccc2[nH]c(-c3cccc(-c4ccc(NC(=O)N[C@@H]5C[C@H]5c5ccccc5)cc4)c3)nc12
inactive: growth inhibition [1] 49% | inhibition [2] 25% | inhibition [3] 6% | outcome [5] | outcome [6] | outcome [7] | outcome [8]
active: growth inhibition [4] 98%

COc1ccc(NC(=O)NCC2CCCN(CCCCCNC(=O)/C=C/c3ccc(Cl)c(Cl)c3)C2)c(OC)c1 (stereo not drawn)
inactive: growth inhibition [1] -2% | inhibition [2] 8% | inhibition [3] -6% | outcome [5] | outcome [6] | outcome [7] | outcome [8]
active: growth inhibition [4] 95%

CC(C)(C)C(=O)N1CCN(c2ccc([N+](=O)[O-])c(NC3CC3)c2)CC1
active: growth inhibition [1] 97% | growth inhibition [4] 95%
inactive: inhibition [2] 8% | inhibition [3] 3% | outcome [5] | outcome [6] | outcome [7] | outcome [8]

N=c1n(Cc2ccccc2)c2ccccc2n1CC(O)c1ccc(Cl)c(Cl)c1 (stereo not drawn)
inactive: inhibition [2] 40% | inhibition [3] 4% | outcome [5] | outcome [6] | outcome [7] | outcome [8]
active: growth inhibition [1] 98% | growth inhibition [4] 95%

COCCCNC(=S)NN=C(C)c1ccccn1
inactive: inhibition [3] 3% | outcome [5] | outcome [6] | outcome [7] | outcome [8]
active: growth inhibition [1] 99% | inhibition [2] 55% | growth inhibition [4] 100%

O=C(N[C@H]1CCN(Cc2ccc(OC3CCN(Cc4ccccc4)CC3)cc2)C1)c1ccc(Cl)c(Cl)c1
inactive: growth inhibition [1] 6% | inhibition [2] 37% | inhibition [3] 1% | outcome [5] | outcome [6] | outcome [7] | outcome [8]
active: growth inhibition [4] 90%

O=C(/C=C/c1cccs1)NCC(NCCCNc1cc(=O)c2ccccc2[nH]1)c1cc(Br)cc(Br)c1 (stereo not drawn)
active: growth inhibition [1] 58% | growth inhibition [4] 100%
inactive: inhibition [2] 0% | inhibition [3] 0% | outcome [5] | outcome [6] | outcome [7] | outcome [8]

Cc1cc(Oc2cc(NC(=O)c3sc4ncn(Cc5ccccc5F)c(=O)c4c3C)cc([N+](=O)[O-])c2)ccc1Cl
active: growth inhibition [4] 94%
inactive: growth inhibition [1] 24% | inhibition [2] 2% | inhibition [3] 3% | outcome [5] | outcome [6] | outcome [7] | outcome [8]

Cc1cccc2[nH]c(-c3ccc(-c4ccc(NC(=O)NCc5cccc(F)c5)cc4)cc3)nc12
inactive: growth inhibition [1] 12% | inhibition [2] 46% | inhibition [3] 7% | outcome [5] | outcome [6] | outcome [7] | outcome [8]
active: growth inhibition [4] 97%

CN(CCCCNC(=O)c1ccc(-c2ccccc2)cc1)C1CCc2c(O)cccc2C1 (stereo not drawn)
inactive: growth inhibition [1] 21% | inhibition [2] 24% | inhibition [3] 0% | outcome [5] | outcome [6] | outcome [7] | outcome [8]
active: growth inhibition [4] 102%

O=C(Nc1ccc(Cl)cc1F)NC1CCN(CCCCCNC(=O)[C@@H]2C[C@H]2c2ccc(Cl)c(Cl)c2)CC1
active: growth inhibition [4] 101%
inactive: growth inhibition [1] 27% | inhibition [2] 46% | inhibition [3] -5% | outcome [5] | outcome [6] | outcome [7] | outcome [8]

CCCCN(CCCC)CCCN(CCCN(CCCC)CCCC)c1cc(C)nc(Nc2ccc3cc(Br)ccc3c2)n1
inactive: inhibition [3] 5% | outcome [5] | outcome [6] | outcome [7] | outcome [8]
active: growth inhibition [1] 99% | inhibition [2] 52% | growth inhibition [4] 101%

FC(F)(F)c1cccc(Nc2nc3nonc3nc2NC2C3CC4CC(C3)CC2C4)c1 (stereo not drawn)
active: growth inhibition [1] 100% | inhibition [2] 72% | growth inhibition [4] 103%
inactive: inhibition [3] -2% | outcome [5] | outcome [6] | outcome [7] | outcome [8]
